Measurements: the supplement of paper PMC8540655
Values without a mark were called inactive.

Test system: Aedes aegypti larvae
Assay: larval motility relative to same well at 0 h (fraction); higher = more motile (less active compound), active = 0.4 or less
Conditions: 10 µM
Procedure, shortened: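 Relative motility is the score of a well divided by its own score at the first recording. Movies were made with INVAPP at 0, 2 and 24 h, each having 200 frames at 100 ms intervals. Larvae of Aedes aegypti, from 18–24 h hatches in pond salt solution with yeast at 25 °C, sat at about 10 per well (100 µL) in 96-well plates with compounds at 10 µM and 1% v/v DMSO. Solvent and larvicide control wells were included on every plate, and values are medians of three independent larval batches.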

SMILES	larval motility (2 h)	larval motility (24 h)
CC(C)=CCC/C(C)=C/CNCCNC1C2CC3CC(C2)CC1C3 (stereo unspecified)	0.85	0.924
Oc1cccc(C(Nc2nccs2)c2ccc3cccnc3c2O)c1 (stereo unspecified)	1.09	0.912
CCOc1ccc(C(=O)NCCc2ccccc2)cc1	1.05	0.979
CN(O)C(=O)c1cc2c(CN3CCC[C@H]3C(N)=O)cn(Cc3ccc(F)cc3)c2cn1	0.668	1.08
CC1CCc2c(N3CCC(O)CC3)c(F)cc3c(=O)c(C(=O)O)cn1c23 (stereo unspecified)	1.3	0.744
COc1ccc(CNC(=O)C(NS(=O)(=O)c2ccc3nc(C)sc3c2)C(C)C)cc1 (stereo unspecified)	0.329 (active)	0.365 (active)
O=C(NCc1ccccc1Cl)c1cnc2ccccc2n1	1.23	0.674
O=C(NCc1ccc2c3c(cccc13)C(=O)N2)c1cccs1	0.944	0.861
N=C(N)c1ccc(COc2ccc(Cl)cc2)cc1	1.16	0.589
CC(C)N(c1cc(-c2ccccc2)sc1C(=O)O)C(=O)[C@H]1CC[C@H](C)CC1	0.697	0.742
Cc1oncc1C(=O)Nc1ccc(C(F)(F)F)cc1	0.743	0.744
CCc1ccccc1OCCN1CCCCCC1	1.18	1.21
C[C@@H]1O[C@@H]1P(=O)(O)O	0.617	0.856
O=C(O)/C=C/C=C/c1cccc(Oc2cc(Cl)cc(Cl)c2)c1	1.55	0.995
[N-]=[N+]=N[C@H]1C[C@H](n2ccc(=O)[nH]c2=O)O[C@@H]1CO	1.11	0.881
CSC[C@H]1CN(Cc2c[nH]c3c(N)ncnc23)C[C@@H]1O	1.02	0.589
CC(Oc1ccc(Cl)cc1Cl)C(=O)NCc1ccc2c(c1)OCO2 (stereo unspecified)	0.508	0.902

SMILES	larval motility (2 h)	larval motility (24 h)
O=c1cc(NCCCN[C@@H]2CCOc3c(Br)cc(Br)cc32)[nH]c2ccsc12	0.659	1.28
CC(=O)O[C@H]1C[C@@]2(C)[C@@H](C[C@@H](O)[C@H]3[C@@]4(C)CC[C@@H](O)[C@@H](C)[C@@H]4CC[C@@]32C)/C1=C(\CCC=C(C)C)C(=O)O	0.95	0.825
Oc1ccc(NCc2ccccc2OCc2ccccc2)cc1	0.844	1.62
CC(C)(C)c1cccc(-c2nc3cc(C(=N)N)ccc3[nH]2)c1O	1.04	0.466
CCNC(=O)Nc1cc2c(-c3ccnc(C)c3)ccc(CNC(=O)OC)c2cn1	0.695	0.931
NC(=O)c1[nH]c2ccc(S(N)(=O)=O)cc2c1-c1ccccc1	0.832	1.05
NC(=O)c1ccccc1NC(=O)c1ccc(C(=O)Nc2ccccc2C(N)=O)cc1	0.724	0.755
C[C@@H](O)[C@H](N)C(=O)NS(=O)(=O)c1cccc(-c2ccc3[nH]ncc3c2)c1	0.665	0.913
O=C(c1ccc(F)cc1)N1CCN2C(=O)c3ccccc3C12c1ccccc1 (stereo unspecified)	1.12	0.984
O=C(Nc1nnc(-c2ccccc2)o1)c1ccc(F)cc1	0.832	0.868
NCc1ccc(S(N)(=O)=O)cc1	0.675	0.66
CC1CN(c2ncnc3c2c(-c2ccccc2)cn3-c2ccc(F)cc2)CC(C)O1 (stereo unspecified)	0.791	0.856
O=C(CSc1nnc(Br)n1-c1ccc(C2CC2)c2ccccc12)Nc1ccc(C(=O)O)cc1Cl	0.815	0.894
CS(=O)(=O)c1ccc(Oc2ccc(Cl)cc2)cc1	0.907	1.02
CNc1nc(=O)[nH]cc1F	0.634	0.909
CCNC(=O)Nc1cc(-c2ccccc2)c(-c2cncc(C(=O)O)c2)cn1	0.236 (active)	0.433
